Structures are written as SMILES. Several values for one entry are separate records, joined by “and”; a condition that tells them apart may be missing. Equal values may be shown once. Activity calls are given as the source filed them. Unless noted, calls come from the whole dose curve; as a rule, active = well fitted curve in the direction sought with a large enough effect in the repeat runs; inconclusive = weak or mixed curves; inactive = no such curve, though single readings can be large; an effect the other way counts as inactive or inconclusive.

The nature of assay [1]: qHTS assay to identify small molecule antagonists of the glucocorticoid receptor (GR) signaling pathway - cell viability counter screen (AID 720693). Note: nearly all actives have a fitted effect of over 55% in size.
Assay [2] can be described thus: qHTS assay for identifying genotoxic compounds that show differential cytotoxicity against isogenic chicken DT40 cell lines with known DNA damage response pathways - wild type cell line (AID 743012). Note: nearly all actives have a fitted effect of over 60% in size. Note: potency is the fitted concentration of half-maximal effect. The gist of the method: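 Cells (DT40 wild type, 300/well) are treated with DMSO-dissolved compounds after a ~0.5 h pre-incubation and kept 40 h at 37 C/5% CO2. Viability is then measured by CellTiter-Glo luminescence following 30 min at room temperature.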

A short description of assay [3]: qHTS assay for identifying genotoxic compounds that show differential cytotoxicity against isogenic chicken DT40 cell lines with known DNA damage response pathways - Rev3 mutant cell line (AID 743014). Note: nearly all actives have a fitted effect of over 55% in size. Note: potency is the fitted concentration of half-maximal effect.
Assay [4] is described as follows: qHTS assay for identifying genotoxic compounds that show differential cytotoxicity against isogenic chicken DT40 cell lines with known DNA damage response pathways - Rad54/Ku70 mutant cell line (AID 743015). Note: nearly all actives have a fitted effect of over 60% in size. Note: potency is the fitted concentration of half-maximal effect.
Assay [5] in a line: qHTS assay to identify small molecule antagonists of the androgen receptor (AR) signaling pathway - cell viability counter screen (AID 743033; note: nearly all actives have a fitted effect of over 45% in size).
Assay [6] is described as follows: qHTS assay to identify small molecule antagonists of the thyroid receptor (TR) signaling pathway (AID 743065). Note: nearly all actives have a fitted effect of over 55% in size. Note: potency is the fitted concentration of half-maximal effect. An outline of the steps:
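Antagonism measured as loss of luciferase signal in GH3 cells stably carrying a TRE-luciferase reporter, co-treated with compound and T3 (1 nM final) for 23.5 h at 37 C. Viability was read in the same well by CellTiter-Fluor.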

For assay [7], the system named is thyroid hormone receptor (rat, GH3 cells). Briefly: qHTS assay to identify small molecule agonists of the thyroid receptor (TR) signaling pathway (AID 743066; calls by dose curve).
A short description of assay [8]: qHTS assay to identify small molecule antagonists of the estrogen receptor alpha (ER-alpha) signaling pathway - cell viability counter screen (AID 743074; calls by dose curve;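 note: HEK293 cells carrying ER-alpha-UAS-bla reporter stimulated with 17beta-estradiol; nearly all actives have a fitted effect of over 45% in size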).
A short description of assay [9]: qHTS assay to identify small molecule antagonists of the estrogen receptor alpha (ER-alpha) signaling pathway using the BG1 cell line - cell viability counter screen (AID 743081).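 Note: compound given together with 17beta-estradiol as the ER stimulus; series mostly up to about 70 µM; nearly all actives have a fitted effect of over 45% in size.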
The next assay has as its target Aromatase (Homo sapiens) (UniProt P11511). Kind of assay: qHTS assay to identify aromatase inhibitors (AID 743083). Note: nearly all actives have a fitted effect of over 55% in size. Note: potency is the fitted concentration of half-maximal effect.
Assay [10] in a line: qHTS assay to identify small molecule antagonists of the thyroid receptor (TR) signaling pathway - cell viability counter screen (AID 743064). Note: nearly all actives have a fitted effect of over 50% in size. Note: potency is the fitted concentration of half-maximal effect. The gist of the method: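 Viability of T3-stimulated (1 nM final) GH3.TRE-Luc cells is measured by CellTiter-Fluor fluorescence after 23.5 h compound exposure at 37 °C plus 30 min reagent incubation.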
In assay [11] the target is Estrogen receptor (Homo sapiens) (UniProt P03372). Kind of assay: qHTS assay to identify small molecule antagonists of the estrogen receptor alpha (ER-alpha) signaling pathway (AID 743069; active = well fitted curve in the direction sought with a large enough effect in the signal ratio in the repeat runs, not every such curve was filed as active; inconclusive = weak or mixed curves, or effect the other way; inactive = no such curve, though single readings can be large or run the other way; the % refers to the signal ratio; note: potency is the fitted concentration of half-maximal effect). The gist of the method:
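Compound effects are measured against 17beta-estradiol stimulation in HEK293 cells with a UAS-controlled beta-lactamase reporter for ER-alpha. Exposure lasts 18 hr at 37C; LiveBLAzer B/G FRET substrate follows for 2 hr at room temperature.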

Assay [12] shares this target. Briefly: qHTS assay to identify small molecule agonists of the estrogen receptor alpha (ER-alpha) signaling pathway (AID 743075; calls by dose curve).
Assay [13] concerns the target Androgen receptor (Homo sapiens) (UniProt P10275). Briefly: qHTS assay to identify small molecule antagonists of the androgen receptor (AR) signaling pathway (AID 743035; active = well fitted inhibition curve with a large enough effect in the signal ratio in the repeat runs, not every such curve was filed as active; inconclusive = weak or mixed curves, or effect the other way; inactive = no such curve, though single readings can be large or run the other way; the % refers to the signal ratio; note: potency is the fitted concentration of half-maximal effect). The gist of the method: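 Antagonism is scored as loss of R1881-driven beta-lactamase reporter expression in HEK293 cells carrying the reporter under a UAS element, after 16 h co-treatment at 37C and a 2 h room-temperature FRET substrate read.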

For assay [14] the target is unchanged. Kind of assay: qHTS assay to identify small molecule agonists of the androgen receptor (AR) signaling pathway using the MDA cell line (AID 743040; note: nearly all actives have a fitted effect of over 20% in size). The gist of the method: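 After a 5 h incubation at 37C and 0% CO2, MDA-kb2 reporter cells were dosed with compounds in DMSO and kept 16 h under the same conditions. Luciferase activity was then read as luminescence with ONE-Glo.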

A short description of assay [15]: qHTS assay to identify small molecule antagonists of the androgen receptor (AR) signaling pathway using the MDA cell line - cell viability counter screen (AID 743041; note: nearly all actives have a fitted effect of over 45% in size). An outline of the steps:
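R1881-driven MDA-kb2 AR-luc cells, 3,000/well, were dosed with library compounds for 16 h; cell health came from CellTiter-Fluor fluorescence in the reporter wells.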

A short description of assay [16]: qHTS assay to identify small molecule antagonists of the estrogen receptor alpha (ER-alpha) signaling pathway using the BG1 cell line (AID 743080; calls by dose curve;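 note: BG1 cells stimulated with 17beta-estradiol alongside compound; series mostly up to about 70 µM; nearly all actives have a fitted effect of over 25% in size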). The gist of the method:
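Readout is ONE-Glo luminescence, taken 30 min at room temperature after reagent addition, preceded by a CellTiter-Fluor viability read; BG1-Luc-4E2 cells had received compound and 17beta-estradiol for 21.5 h at 37 C.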

Assay [17] concerns the target Estrogen receptor (Homo sapiens) (UniProt P03372). Kind of assay: qHTS assay to identify small molecule agonists of the estrogen receptor alpha (ER-alpha) signaling pathway using the BG1 cell line (AID 743079). Note: nearly all actives have a fitted effect of over 20% in size.
In assay [18] the target is Androgen receptor (Homo sapiens) (UniProt P10275). Kind of assay: qHTS assay to identify small molecule antagonists of the androgen receptor (AR) signaling pathway using the MDA cell line (AID 743042; note: nearly all actives have a fitted effect of over 55% in size). An outline of the steps:
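Antagonist mode: compounds plus R1881 agonist added to MDA-kb2 AR-luc cells, incubated 16 h at 37C. Luciferase reporter luminescence quantified, with multiplexed CellTiter-Fluor readout for cell viability.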

Aromatase (Homo sapiens), sequence (P11511 whole entry, looked up): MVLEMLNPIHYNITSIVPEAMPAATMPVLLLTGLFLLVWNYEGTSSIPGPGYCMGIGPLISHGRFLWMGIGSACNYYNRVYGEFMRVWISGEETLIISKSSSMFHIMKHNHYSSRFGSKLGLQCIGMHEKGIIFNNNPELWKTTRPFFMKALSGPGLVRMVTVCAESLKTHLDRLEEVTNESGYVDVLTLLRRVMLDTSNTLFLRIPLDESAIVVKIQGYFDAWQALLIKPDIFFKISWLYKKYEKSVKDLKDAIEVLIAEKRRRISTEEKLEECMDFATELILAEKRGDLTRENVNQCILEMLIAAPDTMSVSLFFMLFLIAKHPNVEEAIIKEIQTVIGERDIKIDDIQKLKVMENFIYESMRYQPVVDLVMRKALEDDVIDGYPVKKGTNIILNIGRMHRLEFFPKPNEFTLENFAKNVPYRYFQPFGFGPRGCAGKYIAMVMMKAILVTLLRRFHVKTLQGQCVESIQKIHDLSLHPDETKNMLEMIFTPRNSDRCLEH
Estrogen receptor (Homo sapiens), sequence (P03372 whole entry, looked up): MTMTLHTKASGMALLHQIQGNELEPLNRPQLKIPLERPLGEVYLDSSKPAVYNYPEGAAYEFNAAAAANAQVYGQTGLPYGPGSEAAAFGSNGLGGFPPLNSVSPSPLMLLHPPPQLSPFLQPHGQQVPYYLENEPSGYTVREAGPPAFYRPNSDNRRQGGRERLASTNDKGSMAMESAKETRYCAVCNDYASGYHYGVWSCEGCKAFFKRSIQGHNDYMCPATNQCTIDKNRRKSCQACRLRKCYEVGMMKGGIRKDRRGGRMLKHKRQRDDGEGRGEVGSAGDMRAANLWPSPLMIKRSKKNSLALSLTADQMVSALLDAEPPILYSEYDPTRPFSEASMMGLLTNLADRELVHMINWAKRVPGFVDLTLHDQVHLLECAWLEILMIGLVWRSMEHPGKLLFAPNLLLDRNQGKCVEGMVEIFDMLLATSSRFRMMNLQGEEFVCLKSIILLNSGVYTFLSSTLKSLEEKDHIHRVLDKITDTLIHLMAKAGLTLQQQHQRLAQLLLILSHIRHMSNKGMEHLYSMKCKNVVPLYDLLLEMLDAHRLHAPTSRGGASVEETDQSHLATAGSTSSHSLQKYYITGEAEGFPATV
Androgen receptor (Homo sapiens), sequence (P10275 whole entry, looked up): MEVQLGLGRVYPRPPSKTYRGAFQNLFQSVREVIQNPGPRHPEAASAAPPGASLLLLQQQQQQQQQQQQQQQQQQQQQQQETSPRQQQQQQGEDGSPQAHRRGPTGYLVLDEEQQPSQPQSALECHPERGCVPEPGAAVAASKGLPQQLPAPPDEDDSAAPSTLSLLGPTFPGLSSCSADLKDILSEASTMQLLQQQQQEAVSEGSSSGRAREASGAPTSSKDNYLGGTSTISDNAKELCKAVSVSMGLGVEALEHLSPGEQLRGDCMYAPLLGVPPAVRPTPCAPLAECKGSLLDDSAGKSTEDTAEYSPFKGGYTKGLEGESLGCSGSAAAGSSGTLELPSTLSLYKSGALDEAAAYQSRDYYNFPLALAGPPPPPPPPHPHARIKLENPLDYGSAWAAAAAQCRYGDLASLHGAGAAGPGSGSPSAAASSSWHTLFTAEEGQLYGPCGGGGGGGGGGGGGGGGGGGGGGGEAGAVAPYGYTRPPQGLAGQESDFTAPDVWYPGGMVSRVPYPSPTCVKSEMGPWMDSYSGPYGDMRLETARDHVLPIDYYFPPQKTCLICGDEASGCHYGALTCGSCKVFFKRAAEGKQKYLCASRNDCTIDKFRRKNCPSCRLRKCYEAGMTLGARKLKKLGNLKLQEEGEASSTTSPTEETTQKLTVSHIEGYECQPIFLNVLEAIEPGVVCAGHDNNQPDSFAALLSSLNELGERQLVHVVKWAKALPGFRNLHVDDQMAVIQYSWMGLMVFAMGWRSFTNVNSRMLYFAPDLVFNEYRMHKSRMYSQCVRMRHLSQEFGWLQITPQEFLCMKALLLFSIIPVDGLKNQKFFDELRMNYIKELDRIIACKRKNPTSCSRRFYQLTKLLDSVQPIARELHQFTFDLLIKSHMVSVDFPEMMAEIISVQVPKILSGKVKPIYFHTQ

`CC(C)OC(=O)C(C)N(C(=O)c1ccccc1)c1ccc(F)c(Cl)c1` (configuration not stated): the Potency entry (in assay [1]; in [5]; in assay [7]; in assay [8]; in assay [9]; with Aromatase (Homo sapiens)) was “inactive” throughout. For the same molecule, the Potency in [2] is 6.11 µM (active); in [3] it was 6.86 µM (active); in [4], 13.7 µM (active); in [6], 61.1 µM (active).

For `Cc1oc2c(NC(=O)c3c(Cl)cccc3Cl)cccc2c1C(C)(C)O`, the Potency entry in assay [1], in assay [5], in [7], in assay [12] and in assay [9] was “inactive” throughout. The Potency in assay [2] is 43.3 µM (active); in assay [3], 27.3 µM (active); in [4], 48.6 µM (active); in assay [10], 24.3 µM (active); in [6], 7.7 µM (active); in [11] it was 43.6 µM [inhibitor] (active).

As for `COc1ccc(S(=O)(=O)N2C(=O)[C@@](c3ccccc3OC)(N3C[C@H](O)C[C@H]3C(=O)N(C)C)c3cc(Cl)ccc32)c(OC)c1`, the Potency result in assay [1], in [14], in assay [15], in assay [8] and in [12] was “inactive” each time. The Potency in assay [2] is 48.6 µM (active); in assay [3], 61.1 µM (active); in assay [4], 48.6 µM (active); in assay [13], 17.4 µM (active); in [10], 34.4 µM (active); in [6], 68.6 µM (active). The figures for the Potency (in assay [11]; in the assay with Aromatase (Homo sapiens)) were 43.6 µM [inconclusive] (active) and 61.1 µM (active), respectively.

As for `O=C(O)CC(=O)C(=O)O`, the Potency entry in [1], in [2], in assay [3], in assay [4], in [5] and in assay [15] was “inactive” each time. Moreover, the Potency entry (in [8]; in assay [9]; in the assay with Aromatase (Homo sapiens)) was “inactive” throughout.

For the molecule `Cc1c(N)cccc1[N+](=O)[O-]`, the Potency entry in assay [1], in [2], in assay [3], in assay [4], in [5] and in assay [15] was “inactive” each time. The Potency entry in [6], in assay [7], in [11], in assay [8], in [12] and in assay [16] was “inactive” in each case. Moreover, the Potency result in assay [9] is “inactive”.

`CCCCCCCC#N`: the Potency result in assay [1], in assay [2], in [3], in assay [4], in assay [15] and in assay [10] was “inactive” throughout. Moreover, the Potency entry in assay [6], in [7] and in [9] was “inactive” throughout.

Regarding `CNCCCCOc1ccccc1Cc1ccccc1`, the Potency result in assay [1], in assay [5], in assay [15], in assay [8], in assay [12] and in [17] was “inactive” in each case. Further, the Potency entry in assay [16] and in [9] was “inactive” in each case. The Potency in assay [2] is 4.22 µM (active); in assay [3], 3.35 µM (active); in assay [4], 5.31 µM (active); in [6], 11.9 µM (active).

Turning to `C[C@H]1C[C@H]2[C@@H]3CCC4=CC(=O)C=C[C@]4(C)[C@@]3(Cl)[C@@H](O)C[C@]2(C)[C@@]1(O)C(=O)CO`, the Potency entry in assay [1], in assay [2], in assay [3], in [4], in assay [15] and in [10] was “inactive” in each case. Further, the Potency result in [6], in assay [7], in assay [8], in assay [12], in assay [17] and in assay [9] was “inactive” throughout. Moreover, the Potency entry with Aromatase (Homo sapiens) was “inactive”.

For `CC[N+]1(CC)CCC(=C(c2ccccc2)c2ccccc2)C1C` (configuration not stated), the Potency result (in assay [1]; in assay [5]; with Aromatase (Homo sapiens)) was “inactive” in each case. In addition, the Potency is 8.41 µM (active) in assay [2], 16.8 µM (active) in assay [3] and 13.3 µM (active) in assay [4].

In the case of `O=C(Nc1ccccc1)c1ccccc1O`, the Potency result (in [1]; in assay [14]; in [10]; in [7]; in assay [9]; with Aromatase (Homo sapiens)) was “inactive” in each case. Also, the Potency in [2] was 48.6 µM (active); in assay [3], 48.6 µM (active); in assay [4], 30.6 µM (active); in assay [6], 61.1 µM (active).

Consider `CC(C)(CO)[N+](=O)[O-]`, for which the Potency entry in assay [1], in assay [2], in assay [3], in assay [4], in assay [5] and in assay [15] was “inactive” throughout. For the same molecule, the Potency entry (in [6]; in assay [7]; in [9]; in the assay with Aromatase (Homo sapiens)) was “inactive” in each case.

As for `CCCCCCCC/C=C\CCCCCCCC(=O)OCC`, the Potency entry in assay [1], in assay [2], in assay [3], in assay [4], in [5] and in assay [15] was “inactive” in each case. Moreover, the Potency result (in assay [6]; in assay [7]; in assay [8]; in assay [9]; with Aromatase (Homo sapiens)) was “inactive” throughout.

For `C=C(C)C(=O)OCC`, the Potency result in assay [1], in [2], in assay [3], in [4], in [15] and in [10] was “inactive” throughout. The Potency entry in assay [6], in assay [7], in [11], in [8], in assay [12] and in [17] was “inactive” throughout. Besides, the Potency entry (in [16]; in assay [9]; with Aromatase (Homo sapiens)) was “inactive” each time.

Take `N=c1ccn2c(n1)O[C@H]1[C@H](O)[C@@H](CO)O[C@H]12`: the Potency result in assay [1], in assay [15], in assay [7], in assay [11], in [8] and in [12] was “inactive” throughout. In addition, the Potency result (in assay [17]; in assay [16]; in assay [9]; in the assay with Aromatase (Homo sapiens)) was “inactive” each time. Moreover, the Potency was 211 nM (active) and 193 nM (active) in assay [2]; 237 nM (active) and 137 nM (active) in assay [3]; 266 nM (active) and 172 nM (active) in assay [4]; 0.531 µM (active) in assay [10]; 531 nM (active) and 545 nM (active) in assay [6].

On to `Clc1ccc(Cn2c(CN3CCCC3)nc3ccccc32)cc1`, for which the Potency entry in [1], in assay [5], in [15], in assay [7], in assay [8] and in [9] was “inactive” in each case. Further, in the assay with Aromatase (Homo sapiens), the Potency result is “inactive”. Besides, the Potency in assay [2] is 4.03 µM (active); in assay [3] it was 2.54 µM (active); in assay [4], 7.17 µM (active); in [6], 11.4 µM (active).

`CCOC(=O)C1=C[C@]2(CC)CCCN3CCc4c(n1c1ccccc41)[C@@H]32`: the Potency result in assay [1], in [5], in assay [15], in assay [11], in [8] and in assay [12] was “inactive” throughout. For the same molecule, the Potency result (in assay [17]; in [16]; in assay [9]; with Aromatase (Homo sapiens)) was “inactive” in each case. The Potency in [2] was 10.6 µM (active) and 6.68 µM (active); in assay [3], 10.6 µM (active) and 9.44 µM (active); in assay [4] it was 16.8 µM (active) and 10.6 µM (active); in assay [10] it was 9.44 µM (active).

As for `COC(=O)c1ccc(I)cc1S(=O)(=O)NC(=O)Nc1nc(C)nc(OC)n1`, the Potency result in assay [1], in assay [2], in [3], in assay [4], in assay [5] and in assay [15] was “inactive” throughout. For the same molecule, the Potency result (in assay [6]; in assay [8]; in assay [9]; with Aromatase (Homo sapiens)) was “inactive” each time.

Turning to `O=C1CCCCCCCCCCCC(=O)OCCO1`, the Potency entry in assay [1], in assay [14], in assay [15], in assay [18], in assay [7] and in assay [11] was “inactive” throughout. For the same molecule, the Potency result in assay [8], in assay [12], in [17], in assay [16] and in assay [9] was “inactive” in each case. The Potency is 54.5 µM (active) in assay [2], 27.3 µM (active) in assay [3], 27.3 µM (active) in assay [4] and 48.6 µM (active) with Aromatase (Homo sapiens).

The record behind these values is PubChem BioAssay (Tox21).
